Holding throughout (assay): DAPPL (digital affinity profiling via proximity ligation, sequencing); 10 mM Tris-HCl pH 7.5, 50 mM NaCl, 1 mM DTT, 4% glycerol, room temperature, 30 min; GST-TFs on glutathione beads, 16-mer random dsDNA library, 0.1% formaldehyde crosslink after washing; high values mean tight binding
Test [1] has as its target T1, FLI1 (Homo sapiens, UniProt Q01543 1-452).
T1 sequence: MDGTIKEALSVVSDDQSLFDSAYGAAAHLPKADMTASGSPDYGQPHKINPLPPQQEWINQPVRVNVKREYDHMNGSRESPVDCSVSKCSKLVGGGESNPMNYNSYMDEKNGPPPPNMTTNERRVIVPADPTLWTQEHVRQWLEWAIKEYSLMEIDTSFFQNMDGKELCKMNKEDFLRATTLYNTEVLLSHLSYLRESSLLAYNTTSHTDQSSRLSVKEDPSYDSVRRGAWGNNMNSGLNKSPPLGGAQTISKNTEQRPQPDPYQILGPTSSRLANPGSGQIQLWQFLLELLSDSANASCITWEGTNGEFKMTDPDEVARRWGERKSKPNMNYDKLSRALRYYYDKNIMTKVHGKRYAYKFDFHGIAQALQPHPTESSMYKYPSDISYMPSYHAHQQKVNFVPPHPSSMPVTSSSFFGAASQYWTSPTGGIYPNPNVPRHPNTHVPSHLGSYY
Conditions: protein: recombinant; tags: N-terminal GST; dsDNA, one strand shown. The gist of the method: (§1)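 Sequencing on an Illumina NextSeq500 followed washing, crosslinking with 0.1% formaldehyde, proximity ligation (BsaI/T4 ligase, 1 h, 37 °C) and PCR amplification of pools that had been incubated for 30 min at room temperature with 200 nmole of a random double-stranded 16-mer DNA library in Tris/NaCl/DTT/glycerol buffer. Each pool held DNA-barcoded human transcription factors, expressed in yeast as GST fusions and captured on glutathione beads, plus a tag-only sample. Binding signal is a hexamer's read frequency for a factor divided by its frequency in the tag-only sample.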

In test [2] the target is T2, ELK1 (Homo sapiens, UniProt P19419 1-428).
T2 sequence: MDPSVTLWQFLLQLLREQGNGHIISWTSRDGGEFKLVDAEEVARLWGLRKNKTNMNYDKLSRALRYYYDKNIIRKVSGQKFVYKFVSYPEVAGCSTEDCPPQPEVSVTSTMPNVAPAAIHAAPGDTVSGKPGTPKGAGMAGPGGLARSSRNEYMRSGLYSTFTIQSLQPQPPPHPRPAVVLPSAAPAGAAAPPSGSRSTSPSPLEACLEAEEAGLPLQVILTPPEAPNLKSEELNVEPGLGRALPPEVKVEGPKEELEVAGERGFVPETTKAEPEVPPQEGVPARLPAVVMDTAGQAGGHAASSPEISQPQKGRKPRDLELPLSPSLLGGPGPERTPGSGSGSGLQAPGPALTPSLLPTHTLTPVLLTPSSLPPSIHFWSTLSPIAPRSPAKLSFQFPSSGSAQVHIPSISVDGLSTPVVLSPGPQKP
As to conditions: protein: recombinant; tags: N-terminal GST; dsDNA, one strand shown. Put shortly: as §1

The target in test [3] is T3, GABPA (Homo sapiens, UniProt Q06546 1-454).
T3 sequence: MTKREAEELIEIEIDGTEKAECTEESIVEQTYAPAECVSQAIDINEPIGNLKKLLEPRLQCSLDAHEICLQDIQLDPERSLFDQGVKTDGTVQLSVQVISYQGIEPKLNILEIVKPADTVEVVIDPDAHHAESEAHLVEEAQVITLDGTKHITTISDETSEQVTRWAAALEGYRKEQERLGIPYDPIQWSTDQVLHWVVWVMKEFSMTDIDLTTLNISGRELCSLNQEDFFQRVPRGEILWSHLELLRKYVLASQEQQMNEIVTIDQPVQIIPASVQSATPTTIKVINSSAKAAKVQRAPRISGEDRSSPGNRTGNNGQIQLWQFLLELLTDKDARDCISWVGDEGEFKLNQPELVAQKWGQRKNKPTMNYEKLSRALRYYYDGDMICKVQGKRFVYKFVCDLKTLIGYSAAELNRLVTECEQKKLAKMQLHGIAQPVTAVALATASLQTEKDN
As to conditions: protein: recombinant; tags: N-terminal GST; dsDNA, one strand shown. Put shortly:
as §1

For test [4], the target named is T4, ERG (Homo sapiens, UniProt P11308 1-479).
T4 sequence: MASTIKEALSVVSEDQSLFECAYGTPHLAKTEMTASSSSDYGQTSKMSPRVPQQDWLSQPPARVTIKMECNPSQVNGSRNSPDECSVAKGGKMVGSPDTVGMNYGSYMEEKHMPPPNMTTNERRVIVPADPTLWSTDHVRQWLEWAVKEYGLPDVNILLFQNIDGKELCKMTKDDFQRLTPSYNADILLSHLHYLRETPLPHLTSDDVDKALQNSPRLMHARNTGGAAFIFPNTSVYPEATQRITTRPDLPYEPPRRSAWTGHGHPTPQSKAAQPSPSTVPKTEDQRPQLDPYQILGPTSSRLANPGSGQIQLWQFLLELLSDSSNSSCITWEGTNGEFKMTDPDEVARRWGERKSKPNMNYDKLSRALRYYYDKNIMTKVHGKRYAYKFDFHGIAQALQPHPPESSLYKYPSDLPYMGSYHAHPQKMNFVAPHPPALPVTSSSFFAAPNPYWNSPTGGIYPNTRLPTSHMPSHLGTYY
As to conditions: protein: recombinant; tags: N-terminal GST; dsDNA, one strand shown. Put shortly: as §1

Test [5] concerns the target ELF1 (Homo sapiens, UniProt P32519 1-619). As to conditions: protein: recombinant; tags: N-terminal GST; dsDNA, one strand shown. Put shortly:
as §1

Test [6] addresses T5, EHF (Homo sapiens, UniProt Q9NZC4 1-300).
T5 sequence: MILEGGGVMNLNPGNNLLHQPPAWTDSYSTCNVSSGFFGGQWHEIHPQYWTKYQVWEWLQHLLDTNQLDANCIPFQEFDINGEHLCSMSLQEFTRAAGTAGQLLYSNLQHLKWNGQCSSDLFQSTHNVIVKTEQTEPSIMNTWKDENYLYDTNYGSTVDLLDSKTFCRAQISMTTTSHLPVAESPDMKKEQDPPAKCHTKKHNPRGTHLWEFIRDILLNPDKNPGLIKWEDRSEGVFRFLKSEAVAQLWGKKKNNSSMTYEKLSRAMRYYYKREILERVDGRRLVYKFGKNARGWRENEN
As to conditions: protein: recombinant; tags: N-terminal GST; dsDNA, one strand shown. The gist of the method: as §1

Test [7] has as its target SPI1 (Homo sapiens, UniProt P17947 1-270). As to conditions: protein: recombinant; tags: N-terminal GST; dsDNA, one strand shown. The gist of the method: as §1
Test [8] concerns the target T6, ELK3 (Homo sapiens, UniProt P41970 1-407).
T6 sequence: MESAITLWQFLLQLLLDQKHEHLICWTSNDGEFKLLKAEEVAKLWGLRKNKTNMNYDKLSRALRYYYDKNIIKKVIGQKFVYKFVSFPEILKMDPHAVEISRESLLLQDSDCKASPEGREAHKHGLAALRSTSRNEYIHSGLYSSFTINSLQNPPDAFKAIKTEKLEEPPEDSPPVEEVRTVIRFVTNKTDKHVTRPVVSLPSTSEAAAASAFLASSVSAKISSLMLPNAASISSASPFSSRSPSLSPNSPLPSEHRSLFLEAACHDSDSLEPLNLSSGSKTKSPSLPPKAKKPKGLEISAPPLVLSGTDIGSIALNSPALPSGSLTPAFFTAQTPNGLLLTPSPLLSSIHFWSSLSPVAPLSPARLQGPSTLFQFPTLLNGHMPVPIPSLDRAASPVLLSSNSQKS
Conditions: protein: recombinant; tags: N-terminal GST; dsDNA, one strand shown. The gist of the method:
as §1

Test [9] concerns the target T7, FEV (Homo sapiens, UniProt Q99581 1-238).
T7 sequence: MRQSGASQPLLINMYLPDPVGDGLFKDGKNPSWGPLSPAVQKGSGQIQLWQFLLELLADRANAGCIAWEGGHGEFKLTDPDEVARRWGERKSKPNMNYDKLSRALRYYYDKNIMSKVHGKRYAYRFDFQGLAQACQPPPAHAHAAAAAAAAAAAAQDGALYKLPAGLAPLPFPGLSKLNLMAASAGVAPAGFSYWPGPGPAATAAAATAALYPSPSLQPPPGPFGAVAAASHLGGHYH
As to conditions: protein: recombinant; tags: N-terminal GST; dsDNA, one strand shown. The gist of the method: as §1

Test [10] concerns the target ETV5 (Homo sapiens, UniProt P41161 1-510). As to conditions: protein: recombinant; tags: N-terminal GST; dsDNA, one strand shown. Put shortly:
as §1

The target in test [11] is HSF1 (Homo sapiens, UniProt Q00613 1-529). Conditions: protein: recombinant; tags: N-terminal GST; chain copies: 3; dsDNA, one strand shown. The gist of the method:
as §1

The target of test [12] is T8, SPIC (Homo sapiens, UniProt Q8N5J4 1-248).
T8 sequence: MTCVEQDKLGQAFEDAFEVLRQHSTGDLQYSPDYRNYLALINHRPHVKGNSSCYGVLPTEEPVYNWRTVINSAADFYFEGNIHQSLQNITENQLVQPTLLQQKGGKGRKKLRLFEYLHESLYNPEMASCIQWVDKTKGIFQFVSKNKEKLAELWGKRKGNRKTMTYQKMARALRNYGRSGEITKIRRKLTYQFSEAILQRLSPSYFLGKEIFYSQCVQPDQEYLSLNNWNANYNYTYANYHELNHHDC
Conditions: protein: recombinant; tags: N-terminal GST; dsDNA, one strand shown. Put shortly:
as §1

Test [13] concerns the target ELF4 (Homo sapiens, UniProt Q99607 1-663). As to conditions: protein: recombinant; tags: N-terminal GST; dsDNA, one strand shown. The gist of the method:
as §1

Test [14] has as its target T9, ELK4 (Homo sapiens, UniProt P28324-2 1-405).
T9 sequence: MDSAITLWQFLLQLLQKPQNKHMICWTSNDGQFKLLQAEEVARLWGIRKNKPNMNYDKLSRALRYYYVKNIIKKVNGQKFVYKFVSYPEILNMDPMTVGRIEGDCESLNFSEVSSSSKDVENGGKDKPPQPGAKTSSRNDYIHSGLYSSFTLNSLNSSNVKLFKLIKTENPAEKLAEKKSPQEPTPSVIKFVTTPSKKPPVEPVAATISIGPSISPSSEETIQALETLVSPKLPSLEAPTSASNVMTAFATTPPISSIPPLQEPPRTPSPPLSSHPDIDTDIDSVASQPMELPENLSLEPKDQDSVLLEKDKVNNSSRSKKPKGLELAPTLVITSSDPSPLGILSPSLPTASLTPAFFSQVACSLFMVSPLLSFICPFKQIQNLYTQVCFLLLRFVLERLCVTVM
Conditions: protein: recombinant; tags: N-terminal GST; dsDNA, one strand shown. Put shortly: as §1

Test [15] addresses T10, ETV2 (Homo sapiens, UniProt O00321 1-342).
T10 sequence: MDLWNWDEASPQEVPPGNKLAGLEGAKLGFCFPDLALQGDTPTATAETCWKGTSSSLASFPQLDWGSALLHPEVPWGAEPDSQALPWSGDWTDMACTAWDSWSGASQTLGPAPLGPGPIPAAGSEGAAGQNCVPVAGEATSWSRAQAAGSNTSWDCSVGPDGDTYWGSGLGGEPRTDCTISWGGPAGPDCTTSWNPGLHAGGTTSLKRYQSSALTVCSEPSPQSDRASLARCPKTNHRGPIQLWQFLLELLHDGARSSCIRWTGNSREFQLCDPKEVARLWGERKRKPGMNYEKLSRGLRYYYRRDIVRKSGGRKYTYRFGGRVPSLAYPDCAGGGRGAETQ
Conditions: protein: recombinant; tags: N-terminal GST; dsDNA, one strand shown. The gist of the method:
as §1

Test [16] has as its target T11, ELF3 (Homo sapiens, UniProt P78545 1-371).
T11 sequence: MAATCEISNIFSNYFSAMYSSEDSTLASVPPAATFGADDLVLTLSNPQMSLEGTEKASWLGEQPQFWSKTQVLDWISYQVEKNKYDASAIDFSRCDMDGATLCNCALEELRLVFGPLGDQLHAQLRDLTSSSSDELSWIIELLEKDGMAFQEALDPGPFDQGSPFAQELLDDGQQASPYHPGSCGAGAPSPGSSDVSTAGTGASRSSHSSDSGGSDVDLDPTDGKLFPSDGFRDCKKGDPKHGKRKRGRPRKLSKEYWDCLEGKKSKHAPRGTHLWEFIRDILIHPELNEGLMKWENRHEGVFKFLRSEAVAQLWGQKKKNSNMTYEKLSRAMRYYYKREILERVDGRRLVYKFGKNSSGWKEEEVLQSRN
As to conditions: protein: recombinant; tags: N-terminal GST; dsDNA, one strand shown. The gist of the method:
as §1

Test [17] deals with CRX (Homo sapiens, UniProt O43186 1-299). As to conditions: protein: recombinant; tags: N-terminal GST; dsDNA, one strand shown. The gist of the method:
as §1

For test [18], the target named is ETV1 (Homo sapiens, UniProt P50549 1-477). Conditions: protein: recombinant; tags: N-terminal GST; dsDNA, one strand shown. Put shortly: as §1
Sequence of ETV1 (P50549 whole entry): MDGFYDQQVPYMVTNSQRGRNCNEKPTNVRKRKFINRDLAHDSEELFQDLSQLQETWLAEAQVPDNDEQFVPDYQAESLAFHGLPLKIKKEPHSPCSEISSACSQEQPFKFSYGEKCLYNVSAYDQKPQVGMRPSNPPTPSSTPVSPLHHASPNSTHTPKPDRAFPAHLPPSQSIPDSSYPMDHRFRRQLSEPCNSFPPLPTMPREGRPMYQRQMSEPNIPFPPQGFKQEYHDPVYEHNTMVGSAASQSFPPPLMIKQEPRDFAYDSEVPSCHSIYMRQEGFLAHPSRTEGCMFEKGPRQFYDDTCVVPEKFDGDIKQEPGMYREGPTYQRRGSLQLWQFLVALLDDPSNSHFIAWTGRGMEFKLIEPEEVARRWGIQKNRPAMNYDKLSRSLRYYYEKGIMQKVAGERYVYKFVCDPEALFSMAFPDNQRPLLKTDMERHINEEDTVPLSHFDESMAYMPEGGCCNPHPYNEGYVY

Sequence of ELF4 (Q99607 whole entry): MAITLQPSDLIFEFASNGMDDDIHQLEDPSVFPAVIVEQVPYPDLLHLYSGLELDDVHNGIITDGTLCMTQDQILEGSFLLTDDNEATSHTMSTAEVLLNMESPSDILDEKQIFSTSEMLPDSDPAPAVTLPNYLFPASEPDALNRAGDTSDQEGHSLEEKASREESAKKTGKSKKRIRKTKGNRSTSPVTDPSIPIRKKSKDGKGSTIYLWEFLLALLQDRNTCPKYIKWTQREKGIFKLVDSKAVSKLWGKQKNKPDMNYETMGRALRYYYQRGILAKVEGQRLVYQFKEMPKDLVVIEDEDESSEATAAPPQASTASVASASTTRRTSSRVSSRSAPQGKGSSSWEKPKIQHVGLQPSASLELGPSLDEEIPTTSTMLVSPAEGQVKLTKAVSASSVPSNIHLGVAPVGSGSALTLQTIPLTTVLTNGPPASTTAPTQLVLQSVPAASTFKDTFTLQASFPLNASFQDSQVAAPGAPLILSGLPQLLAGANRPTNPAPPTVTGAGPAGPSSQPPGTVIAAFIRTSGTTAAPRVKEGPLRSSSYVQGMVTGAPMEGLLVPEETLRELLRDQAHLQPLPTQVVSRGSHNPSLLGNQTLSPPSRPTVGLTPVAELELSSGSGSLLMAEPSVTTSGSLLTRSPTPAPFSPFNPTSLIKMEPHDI
Sequence of HSF1 (Q00613 whole entry): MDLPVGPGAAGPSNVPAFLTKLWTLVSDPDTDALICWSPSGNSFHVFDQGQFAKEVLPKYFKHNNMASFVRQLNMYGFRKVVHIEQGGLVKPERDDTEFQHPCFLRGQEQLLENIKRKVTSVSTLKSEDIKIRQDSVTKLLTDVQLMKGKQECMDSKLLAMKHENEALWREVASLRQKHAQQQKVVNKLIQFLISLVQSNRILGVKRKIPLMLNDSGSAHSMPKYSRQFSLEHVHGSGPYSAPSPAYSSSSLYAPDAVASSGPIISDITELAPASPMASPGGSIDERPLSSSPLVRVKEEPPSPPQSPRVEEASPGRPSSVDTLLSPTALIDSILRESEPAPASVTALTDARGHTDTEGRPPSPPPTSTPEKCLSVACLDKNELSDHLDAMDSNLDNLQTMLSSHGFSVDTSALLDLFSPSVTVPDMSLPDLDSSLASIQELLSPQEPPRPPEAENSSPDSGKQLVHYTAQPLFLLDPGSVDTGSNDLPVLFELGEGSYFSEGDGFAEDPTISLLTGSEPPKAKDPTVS
Sequence of ETV5 (P41161 whole entry): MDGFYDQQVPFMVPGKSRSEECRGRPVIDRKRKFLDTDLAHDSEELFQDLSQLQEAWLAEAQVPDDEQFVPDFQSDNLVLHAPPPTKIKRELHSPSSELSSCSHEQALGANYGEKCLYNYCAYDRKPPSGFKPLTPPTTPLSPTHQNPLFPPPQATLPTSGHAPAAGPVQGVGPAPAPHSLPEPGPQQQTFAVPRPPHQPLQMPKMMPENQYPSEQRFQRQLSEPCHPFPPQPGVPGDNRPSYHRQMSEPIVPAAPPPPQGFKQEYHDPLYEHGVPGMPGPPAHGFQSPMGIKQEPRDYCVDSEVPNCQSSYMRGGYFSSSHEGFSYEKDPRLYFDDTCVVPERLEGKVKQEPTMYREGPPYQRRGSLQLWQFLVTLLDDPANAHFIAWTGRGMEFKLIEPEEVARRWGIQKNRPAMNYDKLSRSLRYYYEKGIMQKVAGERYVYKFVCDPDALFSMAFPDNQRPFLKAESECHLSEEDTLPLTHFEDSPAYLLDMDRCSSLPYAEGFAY
Sequence of ELF1 (P32519 whole entry): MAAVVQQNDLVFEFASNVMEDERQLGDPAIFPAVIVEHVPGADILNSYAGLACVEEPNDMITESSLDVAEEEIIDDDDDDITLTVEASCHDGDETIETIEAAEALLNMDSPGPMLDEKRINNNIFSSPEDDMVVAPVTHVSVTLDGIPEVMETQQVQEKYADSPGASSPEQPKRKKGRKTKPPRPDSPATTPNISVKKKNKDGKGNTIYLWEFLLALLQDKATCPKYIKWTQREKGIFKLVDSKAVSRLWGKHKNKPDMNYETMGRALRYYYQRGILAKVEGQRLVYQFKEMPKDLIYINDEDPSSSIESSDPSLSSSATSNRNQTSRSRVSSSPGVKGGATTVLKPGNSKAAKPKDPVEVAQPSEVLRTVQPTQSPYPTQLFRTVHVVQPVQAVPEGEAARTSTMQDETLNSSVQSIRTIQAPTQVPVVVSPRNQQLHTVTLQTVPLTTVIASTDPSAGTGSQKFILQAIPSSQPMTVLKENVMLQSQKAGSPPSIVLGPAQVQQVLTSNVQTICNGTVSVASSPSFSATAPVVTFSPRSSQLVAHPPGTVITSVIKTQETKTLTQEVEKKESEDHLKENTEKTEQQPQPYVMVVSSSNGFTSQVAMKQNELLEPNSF
Sequence of CRX (O43186 whole entry): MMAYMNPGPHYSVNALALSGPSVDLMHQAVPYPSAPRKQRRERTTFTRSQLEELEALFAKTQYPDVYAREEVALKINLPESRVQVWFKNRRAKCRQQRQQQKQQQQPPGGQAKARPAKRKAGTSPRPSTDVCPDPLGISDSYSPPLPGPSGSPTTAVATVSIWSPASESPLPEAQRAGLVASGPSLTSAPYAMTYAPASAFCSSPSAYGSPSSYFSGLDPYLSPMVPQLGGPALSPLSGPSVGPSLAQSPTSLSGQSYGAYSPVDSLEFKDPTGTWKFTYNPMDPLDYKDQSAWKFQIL

As to ATACTG, the binding signal was 1.1 fold enrichment (6-mer frequency, TF over GST control) in test [1]; 1.09 fold enrichment (6-mer frequency, TF over GST control) in [2]; 1.16 fold enrichment (6-mer frequency, TF over GST control) in test [3]; 1.06 fold enrichment (6-mer frequency, TF over GST control) in [4]; 1.09 fold enrichment (6-mer frequency, TF over GST control) in test [5]; 1.1 fold enrichment (6-mer frequency, TF over GST control) in test [6]. Further, the binding signal was 1.14 fold enrichment (6-mer frequency, TF over GST control) in test [7]; 1.14 fold enrichment (6-mer frequency, TF over GST control) in [8]; 1.04 fold enrichment (6-mer frequency, TF over GST control) in test [9]; 1.15 fold enrichment (6-mer frequency, TF over GST control) in [10]; 1.06 fold enrichment (6-mer frequency, TF over GST control) in test [11]; 1.06 fold enrichment (6-mer frequency, TF over GST control) in [12]. For the same sequence, the binding signal was 1.16 fold enrichment (6-mer frequency, TF over GST control) in [13]; 1.29 fold enrichment (6-mer frequency, TF over GST control) in test [14]; 1.32 fold enrichment (6-mer frequency, TF over GST control) in [15]; 1.18 fold enrichment (6-mer frequency, TF over GST control) in test [16]; 1.11 fold enrichment (6-mer frequency, TF over GST control) in test [17]; 1.05 fold enrichment (6-mer frequency, TF over GST control) in [18].

The record behind these values is publication PMC7862700, “An all-to-all approach to the identification of sequence-specific readers for epigenetic DNA modifications on cytosine”.
